Screens as filed in PubChem.
Shown are actives, neighbours in structure and some others; about 3.4% of the full set was active somewhere.
Sm TGR inh = qHTS Assay for the Inhibitors of Schistosoma Mansoni Peroxiredoxins | Schistosoma mansoni thioredoxin glutathione reductase (TGR), Q962Y6 | purified TGR, DTNB reduction, TNB absorbance 405 nm | Potency, µM (series often up to 114 µM), most hits filed as inhibitors | 360,000 tested, 3% active | AID 485364, 2010; note: nearly all actives have a fitted effect of over 60% in size
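First, TGR (20 nM dispensed) and NADPH were mixed with compound. Second, a 15 min room-temperature incubation followed. Third, further NADPH and then DTNB were added to start the reaction. Finally, TNB absorbance was monitored kinetically.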
AmpC detergent = qHTS Inhibitors of AmpC Beta-Lactamase (assay with detergent); P00811; AmpC hydrolysis of nitrocefin, absorbance 480 nm, 0.01% Triton; Potency, µM (doses to about 114 µM), actives largely listed as inhibitors; 370,000 tested, 0.041% active; note: nearly all actives have a fitted effect of over 25% in size
Target sequence (P00811 whole entry, looked up): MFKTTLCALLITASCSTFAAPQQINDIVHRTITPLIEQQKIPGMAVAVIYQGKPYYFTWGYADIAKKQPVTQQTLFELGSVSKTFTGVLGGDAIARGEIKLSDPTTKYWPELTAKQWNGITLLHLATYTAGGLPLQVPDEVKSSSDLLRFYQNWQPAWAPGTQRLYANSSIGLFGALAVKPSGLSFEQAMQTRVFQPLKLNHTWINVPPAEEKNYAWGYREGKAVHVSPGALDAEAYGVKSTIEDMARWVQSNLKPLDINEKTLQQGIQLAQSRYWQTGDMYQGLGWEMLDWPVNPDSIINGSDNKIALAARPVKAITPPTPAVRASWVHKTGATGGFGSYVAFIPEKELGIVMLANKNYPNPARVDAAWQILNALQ
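AmpC (5.3 nM in the dispensed reagent) in 20 mM phosphate pH 7.0 with 0.01% (detergent screen) or 0.0001% Triton X-100 was preincubated with compounds for 15 min at room temperature. Nitrocefin was then added from an 800 uM solution, and hydrolysis was followed at 480 nm.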
FBPA Giardia inh = qHTS Assay for Inhibitors of Fructose-1,6-bisphosphate Aldolase from Giardia Lamblia; A8B2U2; purified Giardia FBPA; Potency, µM (series often up to 59.6 µM), usual class: inhibitors; 290,000 tested, 0.71% active; note: nearly all actives have a fitted effect of over 55% in size
Target sequence (A8B2U2 whole entry, looked up): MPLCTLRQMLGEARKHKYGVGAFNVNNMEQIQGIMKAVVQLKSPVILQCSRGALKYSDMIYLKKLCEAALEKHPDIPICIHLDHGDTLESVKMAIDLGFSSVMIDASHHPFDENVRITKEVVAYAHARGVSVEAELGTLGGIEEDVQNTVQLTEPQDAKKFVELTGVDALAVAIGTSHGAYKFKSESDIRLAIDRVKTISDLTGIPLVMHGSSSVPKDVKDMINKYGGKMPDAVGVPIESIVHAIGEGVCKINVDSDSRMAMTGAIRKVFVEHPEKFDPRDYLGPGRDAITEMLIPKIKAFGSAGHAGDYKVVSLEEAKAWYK
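40 nM FBPA preincubated 10 min at RT with compound (up to 57.5 uM final), then substrate plus GAPDH/TPI/NAD/arsenate coupling and diaphorase/resazurin added. Fluorescence read after 20 min at RT, 525/598 nm.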
RE007 growth inh = qHTS Assay for Inhibitors of the HIV-1 protein Vpr. S. pombe RE007 Vpr strain, BacTiter-Glo ATP luminescence, 24 h. Potency, µM (highest dose often 92.2 µM), hits mostly inhibitors. 360,000 tested, 0.21% active. AID 651644, 2012; active = well fitted falling curve with a large enough effect; inconclusive = small, poorly fitted or top-dose-only effect; inactive = no such curve, though single readings can be large or run the other way; note: nearly all actives have a fitted effect of over 50% in size
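Fission yeast strain RE007, carrying one chromosomally integrated HIV-1 vpr copy, was seeded at OD 0.01 in PMG+AL medium with 23 nL pinned compound. After 24 h at 30 °C and 99% humidity, viability was read by BacTiter-Glo luminescence.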
AmpC inh no detg = qHTS Inhibitors of AmpC Beta-Lactamase (assay without detergent) | P00811 | AmpC nitrocefin hydrolysis, absorbance 480 nm, 0.0001% Triton | Potency, µM (titrated, usually from 57.1 µM), hits mostly inhibitors | 330,000 tested, 0.52% active; note: nearly all actives have a fitted effect of over 20% in size
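AmpC (5.3 nM in the dispensed reagent) in 20 mM phosphate pH 7.0 with 0.01% (detergent screen) or 0.0001% Triton X-100 was preincubated with compounds for 15 min at room temperature. Nitrocefin was then added from an 800 uM solution, and hydrolysis was followed at 480 nm.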
Each line names hits and unclear results; the compound was inactive in the other large screens. Unless noted, calls come from the whole dose curve; as a rule, active = well fitted curve in the direction sought with a large enough effect; inconclusive = small, poorly fitted or top-dose-only effect, or another doubt; inactive = no such curve, though single readings can be large; an effect the other way counts as inactive or inconclusive.

O=C1[C@@H]2C(c3cccnc3)=NO[C@@H]2C(=O)N1c1ccc2ccccc2c1	Sm TGR inh 3.5µM, RE007 growth inh 14µM
O=C1NC(=O)N(CCc2ccc(F)cc2)C(=O)/C1=C/c1ccco1	Sm TGR inh inconclusive, AmpC detergent inconclusive, AmpC inh no detg 18µM
COc1ccc(/C=N/N2CCN(C)CC2)c(OC)c1OC	Sm TGR inh 50.1µM
CC1(C)CC(=O)C(C2C3=C(CC(C)(C)CC3=O)Oc3ccccc32)=C(O)C1 (centres undefined)	Sm TGR inh 7.94µM
COc1cc(C(C)=O)ccc1OCC(O)CNCC1(N2CCCCC2)CCCCC1 (centres undefined)	AmpC detergent inconclusive
COC1=CC(=O)c2ccccc2C1=O	RE007 growth inh 22µM (no result: Sm TGR inh, AmpC detergent, FBPA Giardia inh)
NNC(=O)CSc1c(-c2cccs2)[nH]c2ccccc12	AmpC detergent inconclusive, AmpC inh no detg 14µM
C=CCn1c(O)c(N=NC(=O)CNC(=O)/C=C/c2ccc(OC)cc2)c2ccccc21	none
CCCCOc1ccc(C2c3c(oc4ccccc4c3=O)C(=O)N2c2nc(C)c(C(=O)OCC)s2)cc1OC (centres undefined)	none (no result: FBPA Giardia inh, RE007 growth inh, AmpC inh no detg)
CN(C)c1cccc2c1c(NC(=O)c1ccc(Cl)cc1)nn2C	FBPA Giardia inh 17.7µM
CN(C)C(=O)C(=O)c1c(-c2ccccc2)cc2ccccn12	none
CC(C)c1ccc(S(=O)(=O)N2CCN(C(=O)n3ccnc3)CC2)cc1	none (no result: FBPA Giardia inh)
N#CC1=C2SCN(C3CCCCC3)CN2C(=O)CC1c1c(F)cccc1Cl (centres undefined)	Sm TGR inh inconclusive (no result: FBPA Giardia inh, RE007 growth inh, AmpC inh no detg)
O=C(CN1CCN(CCN2C(=O)c3cccc4cccc(c34)C2=O)CC1)c1ccc(Cl)cc1	Sm TGR inh 14µM (no result: RE007 growth inh)
C=CCOC(=O)C1=C(C)OC(N)=C(C#N)C1c1ccc(OC)c(CSc2ccccn2)c1 (centres undefined)	none
CCCCN(C(=O)c1c(C)noc1C)c1c(N)n(CCC)c(=O)[nH]c1=O	AmpC detergent inconclusive (no result: FBPA Giardia inh)
C=CCNc1nc(-c2sc(NC(=O)C(C)(C)C)nc2C)c(-n2cc(-c3ccccc3)nn2)s1	none (no result: Sm TGR inh, AmpC detergent, FBPA Giardia inh, AmpC inh no detg)
CC1(OC(=O)C2CCCC2)C(=O)C=C2C=C(c3ccsc3)OC=C2C1=O (centres undefined)	Sm TGR inh 44.7µM, FBPA Giardia inh inconclusive
COc1ccc(C(=O)NNC(=O)C2CCCN(C3CC(=O)N(c4ccccc4)C3=O)C2)cc1 (centres undefined)	Sm TGR inh 45µM, RE007 growth inh inconclusive
Cc1ccc(-n2c(CCC(=O)O)ccc2-c2cccs2)cc1	Sm TGR inh 12.6µM
CCOc1ccccc1NC(=O)c1cc(S(=O)(=O)NCc2ccco2)ccc1F	Sm TGR inh 32µM (no result: FBPA Giardia inh)
Cc1ccc(SCC(c2ccccc2)N2CCN(CC(C)C)CCC2=O)cc1 (centres undefined)	none (no result: Sm TGR inh, AmpC detergent, RE007 growth inh, AmpC inh no detg)
COc1ccc(C2C(C(=O)/C=C/c3ccco3)=C(O)C(=O)N2CCN2CCOCC2)cc1 (centres undefined)	Sm TGR inh 14.1µM, AmpC detergent inconclusive, FBPA Giardia inh inconclusive
COc1ccc2c(c1)CCc1c(C(=O)Nc3c(C)nn(Cc4ccccc4C)c3C)noc1-2	none (no result: FBPA Giardia inh, RE007 growth inh, AmpC inh no detg)
N#CC1=C2SCN(c3ccccc3)CN2C(=O)CC1c1c(Cl)cccc1Cl (centres undefined)	FBPA Giardia inh inconclusive, AmpC inh no detg 28.2µM
O=C(Nc1ccccc1C(=O)N1CCCCCC1)c1cccc([N+](=O)[O-])c1	none (no result: FBPA Giardia inh)
CCOC(=O)c1ccc(N2CSC3=C(C#N)C(c4ccc(OC)cc4OC)CC(=O)N3C2)cc1 (centres undefined)	Sm TGR inh inconclusive, AmpC detergent inconclusive, FBPA Giardia inh inconclusive
O=C1CCC/C1=C\c1ccccc1	Sm TGR inh 45µM
Oc1ccc(/C=N/N2CCOCC2)c(O)c1O	FBPA Giardia inh 5.61µM
O=[N+]([O-])c1cccc(N/N=C/c2cccc(O)c2O)c1	FBPA Giardia inh inconclusive, AmpC inh no detg 16µM
Cc1ccc(NC(=O)COC(=O)Cc2c[nH]c3ccccc23)cc1F	Sm TGR inh 50µM (no result: FBPA Giardia inh)
Cc1cccc(NC(=O)CSc2nnc(NC(=O)c3ccco3)s2)c1	none
Nc1c(C(=O)NCc2ccco2)sc2nc3c(cc12)C(=O)CCC3	Sm TGR inh 8.9µM, AmpC detergent inconclusive, FBPA Giardia inh inconclusive
CCCCCCCCCCCCCCCCn1cc[n+](CC(C)=O)c1	RE007 growth inh 32µM
CCOC(=O)c1ccc(CSC(=N)N)o1	none
CCNC(=S)Nc1cc(-c2ccc(Cl)cc2)[nH]n1	Sm TGR inh 0.891µM
CC(C)(C)C(=O)NC(=S)NCCc1ccccc1	Sm TGR inh 20µM
O=C(N[C@H]1C/C=C\C[C@@H](CC(=O)N(CCO)Cc2ccccc2)C(=O)N2CCC[C@@H]2COC1=O)OCC1c2ccccc2-c2ccccc21	none (no result: Sm TGR inh, AmpC detergent, FBPA Giardia inh)
COc1ccc(C2CC(c3ccccc3)=NN2C(=S)Nc2ccccc2)cc1 (centres undefined)	none
CC1(C)OCC(C2CC(c3ccccc3)NS(=O)(=O)O2)O1 (centres undefined)	none
COc1ccc(-n2c(O)c(C=NCc3ccc4c(c3)OCO4)c(=O)[nH]c2=O)cc1	Sm TGR inh 14.1µM
Cc1ccccc1C(=O)NC(=S)NCCC1=CCCCC1	Sm TGR inh 5.01µM
O=C(O)CCc1ccc(-c2cccs2)n1NC(=O)c1ccc(Cl)cc1	Sm TGR inh 50.1µM
COc1cc(SC)ccc1C(=O)Nc1nc2ccccc2[nH]1	AmpC detergent inconclusive, RE007 growth inh 4µM
CC1CCN(S(=O)(=O)c2cccc(C(=O)NC3CCCC3)c2)CC1	AmpC detergent inconclusive
Cc1ccc(S(=O)(=O)N2CCCCC2)cc1C(=O)NCC1CCCO1 (centres undefined)	none (no result: FBPA Giardia inh)
O=[N+]([O-])c1ccc(O)c(C2=NNC(c3ccccc3F)C2)c1 (centres undefined)	Sm TGR inh 5µM
c1ccc([C@H]2CN3CCSC3=N2)cc1	none
COc1ccc2nc(N3CCCCC3)c(C#N)cc2c1	FBPA Giardia inh 17.8µM, RE007 growth inh inconclusive
Cc1nc2ncnn2c(C)c1CCC(=O)N1CCN(c2cccc(Cl)c2)CC1	none (no result: FBPA Giardia inh, RE007 growth inh, AmpC inh no detg)
COc1cc(NC(=S)NC(=O)c2ccco2)ccc1NC(=O)C(C)C	Sm TGR inh 25µM
CCCCCCn1ccc(=N)cc1	none
COc1ccc(N2CC(NS(=O)(=O)c3ccc(F)cc3)CC2=O)cc1 (centres undefined)	AmpC detergent inconclusive, AmpC inh no detg inconclusive (no result: FBPA Giardia inh)
Cc1ccc(S(=O)(=O)N2CCCC2)cc1[N+](=O)[O-]	none
CCC1CCC2(CC1)NC(=O)N(CC(=O)NCc1ccc(Cl)cc1)C2=O (centres undefined)	none (no result: Sm TGR inh, AmpC detergent, FBPA Giardia inh)
Cc1ccc(C(=O)N2CCn3c(C)ccc3C2C)cc1 (centres undefined)	Sm TGR inh 22µM, FBPA Giardia inh inconclusive
Cc1ccc2[nH]c(O)c(N=NC(=O)C(C)n3cnc4ccccc4c3=O)c2c1 (centres undefined)	FBPA Giardia inh inconclusive
CCOC(=O)C1CCCN(C2CC(=O)N(c3ccc(C)cc3)C2=O)C1 (centres undefined)	Sm TGR inh inconclusive, RE007 growth inh inconclusive
